Pf growth 48h: inhibits P. falciparum growth in the first generation, 48 h; P. falciparum luciferase growth in erythrocytes, 48 h; Potency, µM (top dose mostly 28.7 µM), for inactives: top-dose activity change, negative = inhibition, actives largely listed as inhibitors; actives 5.9% (n = 310,000); note: potency is the fitted concentration of half-maximal effect; % is set by controls: 0 for no effect and ±100 for the full control effect
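Erythrocytes infected with P. falciparum carrying an integrated firefly luciferase reporter (2% hematocrit, 0.1% parasitemia final) were exposed to compounds in RPMI 1640 with 0.5% Albumax at 37 C, 5% CO2. Growth inhibition was scored as reduced luminescence.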
Sm TGR block: S. mansoni TGR enzyme inhibition; Q962Y6; purified TGR, DTNB reduction, TNB absorbance 405 nm; Potency, µM (series often up to 114 µM), for inactives: at the highest dose activity change, negative = inhibition, actives largely listed as inhibitors; actives 3% (n = 360,000); AID 485364; note: potency is the fitted concentration of half-maximal effect; % is set by controls: 0 for no effect and ±100 for the full control effect; nearly all actives have a fitted effect of over 60% in size
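First, TGR (20 nM dispensed) and NADPH were mixed with compound. Second, a 15 min room-temperature incubation followed. Third, further NADPH and then DTNB were added to start the reaction. Finally, TNB absorbance was monitored kinetically.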
Pf growth 96h: P. falciparum growth inhibition at 96 hours; P. falciparum luciferase reporter growth, 96 h; Potency, µM (doses to about 28.7 µM), without a hit: top-dose activity change, negative = inhibition, usual class: inhibitors; actives 6.9% (n = 320,000); AID 504834; note: potency is the fitted concentration of half-maximal effect; % is set by controls: 0 for no effect and ±100 for the full control effect
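Infected RBCs, 2% Hct / 0.05% parasitemia final; luciferase-reporter P. falciparum; cpd 96 h, 37 C, 5% CO2; luciferase detection reagent; luminescence.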
HCV inh: inhibitors of hepatitis C virus infection; Potency, µM (top dose mostly 41.8 µM), for the others: at the top dose activity change, negative = inhibition, most hits filed as inhibitors; actives 3.4% (n = 340,000); Huh7.5.1 HCVcc-Cre infection, luciferase reporter, 44 h; AID 651820; note: potency is the fitted concentration of half-maximal effect; % is set by controls: 0 for no effect and ±100 for the full control effect
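After 44 h co-culture of compound, cells and HCVcc-Cre (~0.5 moi), substrate is added for 15 min at room temperature and luciferase measured over 15 sec. Cells were seeded at 1,000/well and pre-cultured 4 h.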
HCMV inh: human cytomegalovirus inhibition; actives 4.5% (n = 410,000); activity change, negative = inhibition, % at 57.5 µM; HFF cells, HCMV-luciferase reporter, 72 h; stronger effect = lower value; in the data active = activity change below about -60%; inconclusive = no clear call, values can overlap the other calls; inactive = above about -39%; note: % is set by controls: 0 for no effect and ±100 for the full control effect
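Two-dose cell screen: HFF monolayers treated with compounds and infected with luciferase-expressing HCMV at 1 PFU/cell, 72 h at 37C, then lysed for luciferase measurement.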
SARS PLP yeast: inhibitors of SARS-CoV papain-like protease in yeast | actives 0.19% (n = 330,000) | S. cerevisiae expressing SARS-CoV PLpro, growth rescue | Potency, µM (highest dose often 32.9 µM), inactives show at the top dose activity, positive = growth rescue, actives largely listed as activators | AID 485353; calls by dose curve; note: potency is the fitted concentration of half-maximal effect; 0% is about no effect; nearly all actives have a fitted effect of over 55% in size
Numbers without * were called inactive; [ ] = another dose, or the depositor's remark. In the library only some 15% were active in any assay of this set; here they are far more common. Unless noted, calls come from the whole dose curve; as a rule, active = well fitted curve in the direction sought with a large enough effect; inconclusive = small, poorly fitted or top-dose-only effect, or another doubt; inactive = no such curve, though single readings can be large; an effect the other way counts as inactive or inconclusive.

What do the screens show for `Cc1ccnc(NC(=O)c2cccc3ccccc23)c1`?
Pf growth 48h: 47%; Sm TGR block: 1%; Pf growth 96h: 65%; HCV inh: -6%; HCMV inh: -2; SARS PLP yeast: -8%

How did COc1cc(-c2ccc(NC(=O)NC3CC3)c(OC)c2)ccc1NC(=O)NC1CC1 do in these assays?
Pf growth 48h: inconclusive; Sm TGR block: -5%; Pf growth 96h: inconclusive; HCMV inh: -77*; SARS PLP yeast: -1%

How did CCCC(=O)NC(c1ccc(N(C)C)cc1)c1c(O)ccc2ccccc12 (stereo not drawn) do in these assays?
Pf growth 48h: inconclusive; Sm TGR block: 1%; Pf growth 96h: 12µM*; HCV inh: 2%; HCMV inh: 42; SARS PLP yeast: 1%

How did CCOc1ccc(Cn2nnc(C(=O)NCCc3ccc(Cl)cc3)c2N)cc1 do in these assays?
Sm TGR block: -9%; Pf growth 96h: 5.2µM*; HCV inh: -5%; HCMV inh: 11; SARS PLP yeast: 6%

Results for O=C(Nc1cc(S(=O)(=O)N2CCOCC2)ccc1N1CCCC1)c1ccc(Cl)cc1 ?
Pf growth 48h: 15µM*; Sm TGR block: -6%; Pf growth 96h: inconclusive; HCV inh: inconclusive; HCMV inh: 3; SARS PLP yeast: -2%

How did CC1Nc2ncnc(N3CCN(c4ccccc4)CC3)c2N(Cc2ccc(Cl)cc2)C1=O (stereo not drawn) do in these assays?
Pf growth 48h: 8.3µM*; Sm TGR block: inconclusive; Pf growth 96h: 13µM*; HCV inh: inconclusive; HCMV inh: 0; SARS PLP yeast: 6%

Results for CCCOC(=O)c1cccc(Nc2nc(-c3cccnc3)nc3ccccc23)c1 ?
Pf growth 48h: 9.3µM*; Sm TGR block: 5%; Pf growth 96h: 0%; HCV inh: inconclusive; HCMV inh: 134; SARS PLP yeast: 6%

How did O=c1c2ccccc2c(C=Nc2ccc(S(=O)(=O)N3CCCCC3)cc2)c(O)n1-c1ccc(Cl)cn1 do in these assays?
Pf growth 48h: -6%; Sm TGR block: -1%; Pf growth 96h: 4%; HCV inh: 6%; HCMV inh: 56; SARS PLP yeast: -4%

What do the screens show for `CCOc1ccc(NCc2cccn2-c2nnc(N3CCC(C(=O)NCc4ccc(C)cc4)CC3)s2)cc1`?
Sm TGR block: -1%; HCMV inh: -76*

What do the screens show for `CC(C)Sc1nc2c(cnn2-c2ccc(Cl)cc2)c(=O)[nH]1`?
Pf growth 48h: -68%[0.00184 µM]; Sm TGR block: -3%; Pf growth 96h: 0%; HCV inh: -21%; HCMV inh: -21; SARS PLP yeast: 0%

Results for CCc1noc(C)c1C(=O)NCCN1C(=O)S/C(=C\c2ccccc2F)C1=O ?
HCMV inh: -31

How did COc1ccc(CNC(=O)CCS(=O)(=O)c2cc(Br)cc3c2N(C(C)=O)C(C)C3)cc1 (stereo not drawn) do in these assays?
Sm TGR block: -2%; HCMV inh: -4

Results for CN1C(=O)C(=Cc2coc3ccccc3c2=O)C(=O)N(C)C1=O ?
Pf growth 48h: 53%; Sm TGR block: 10µM*; Pf growth 96h: 30%; HCV inh: 17%; HCMV inh: 14; SARS PLP yeast: -1%

Results for CCOc1ccc(NC(=O)CN(C)C(=O)c2c(C)nn(-c3ccccc3)c2Cl)cc1OCC ?
Pf growth 48h: -12%; Sm TGR block: 6%; Pf growth 96h: -11%; HCV inh: inconclusive; HCMV inh: -10; SARS PLP yeast: 5%

Results for Cc1cc(C)n(CCCNC(=O)c2ccc(C)c(S(=O)(=O)N3CCOCC3)c2)n1 ?
Pf growth 48h: inconclusive; Sm TGR block: 4%; Pf growth 96h: inconclusive; HCV inh: inconclusive; HCMV inh: -34; SARS PLP yeast: 3%

How did CCCCn1c(N)c(N(CC(C)C)C(=O)c2cnccn2)c(=O)[nH]c1=O do in these assays?
Pf growth 48h: -22%; Sm TGR block: -6%; Pf growth 96h: 24%; HCV inh: 15%; HCMV inh: -4; SARS PLP yeast: -12%

Results for COc1cccc(-c2cc(C(=O)Nc3cc(C)n(Cc4ccc(Cl)cc4)n3)no2)c1 ?
Pf growth 48h: 10µM*; Sm TGR block: 7%; Pf growth 96h: 22%; HCV inh: 6.3µM*; HCMV inh: -80*; SARS PLP yeast: -7%

Results for Cc1cccc(-c2noc(CN(C(=O)COc3ccc(Br)cc3C)C(C)C)n2)c1 ?
Sm TGR block: -2%; HCMV inh: 8

Results for CN1CCC(Oc2ccccc2Sc2ccccc2)CC1 ?
Pf growth 48h: inconclusive; Sm TGR block: 1%; Pf growth 96h: 13µM*; HCV inh: inconclusive; HCMV inh: -77*; SARS PLP yeast: -10%

Results for CCCC(=O)Nc1ccc(S(=O)(=O)N2CCC(c3nc4ccccc4[nH]3)CC2)cc1 ?
Pf growth 48h: 13µM*; Sm TGR block: 0%; Pf growth 96h: 5.2µM*; HCV inh: inconclusive; HCMV inh: -3; SARS PLP yeast: -5%

Results for COc1ccc(OC)c(C(c2nnnn2CC2CCCO2)N2CCN(C3CCCC3)CC2)c1 (stereo not drawn) ?
Pf growth 48h: inconclusive; Sm TGR block: -17%; Pf growth 96h: 0%; HCV inh: 16%; HCMV inh: -7; SARS PLP yeast: 4µM*

What do the screens show for `COc1ccc(CCNC(=O)c2cc3c(=O)n4ccccc4nc3n(CCCN3CCOCC3)c2=N)cc1OC`?
Pf growth 48h: 2.3µM*; Sm TGR block: -2%; Pf growth 96h: 2.1µM*; HCV inh: inconclusive; HCMV inh: inconclusive; SARS PLP yeast: -3%

What do the screens show for `NNC(=O)CCN(Cc1ccco1)S(=O)(=O)c1ccc(Cl)cc1`?
Pf growth 48h: inconclusive; Sm TGR block: -3%; Pf growth 96h: inconclusive; HCV inh: -27%; HCMV inh: -67*; SARS PLP yeast: 0%

How did Cc1cccc(C(=O)NC(C(=O)Nc2nc(-c3ccccn3)cs2)C(C)C)c1 (stereo not drawn) do in these assays?
Pf growth 48h: 15µM*; Sm TGR block: -4%; Pf growth 96h: inconclusive; HCV inh: inconclusive; HCMV inh: inconclusive; SARS PLP yeast: -1%

How did Cc1ccc(C(=O)/C=C/c2ccc(Br)cc2)o1 do in these assays?
Pf growth 48h: inconclusive; Sm TGR block: 0%; Pf growth 96h: 91%; HCV inh: inconclusive; HCMV inh: 31; SARS PLP yeast: 5%

What do the screens show for `O=C(Cc1c(Cl)cccc1Cl)Nc1cccc(S(=O)(=O)N2CCOCC2)c1`?
Pf growth 48h: -22%; Sm TGR block: 6%; Pf growth 96h: inconclusive; HCV inh: inconclusive; HCMV inh: -2; SARS PLP yeast: 0%

Results for CCCCC(CC)COS(=O)(=O)O (stereo not drawn) ?
Pf growth 48h: 13%; Pf growth 96h: 5%
